# Several values for one entry are separate records, joined by “and”; a condition that tells them apart may be missing. Identical values can stand only once. Counter-ions that a name gives are not always drawn. Screen size: about 5,800 compounds; about 620 (11%) showed activity. The list comes from a sample in which actives are over-represented; it also holds similar structures and randomly drawn compounds. Unmarked numbers belong to inactive results.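 Rule for the calls: active = score above a cut-off or among the top three wells of a plate; in these data no inactive exceeds 0.85.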
# Test system: primary human hepatic stellate cells (donor 1)
# Assay: scaled lipid accumulation score (0 = DMSO-like, 1 = nortriptyline-like); higher = stronger HSC inactivation (lipid re-accumulation), active = hit call of the paper
# Settings: 48 h
# [1] = library stock concentration: 3.33 mM
# [2] = library stock concentration: 10 mM
# [3] = library stock concentration: 80 uM
# [4] = library stock concentration: 400 uM
# [5] = library stock concentration: 2 mM
# [6] = library stock concentration: 1 mM
smiles,measurement,setting,value
O=C(Oc1cc(S(=O)(=O)c2ccccc2)ccc1[N+](=O)[O-])c1ccc(Cl)cc1,scaled lipid accumulation score,[1],≤ -0.009
same,scaled lipid accumulation score,[2],≤ 0
S=C(NCc1ccc2c(c1)OCO2)N1CCN(c2ncnc3c2oc2ccccc23)CC1 [Amuvatinib  (MP-470) (10 mM)],scaled lipid accumulation score,[2],0.068
S=C(NCc1ccc2c(c1)OCO2)N1CCN(c2ncnc3c2oc2ccccc23)CC1,scaled lipid accumulation score,[3],0.069
same,scaled lipid accumulation score,[4],≤ -0.009
same,scaled lipid accumulation score,[5],0.025
same,scaled lipid accumulation score,[2],0.035
S=C(NCc1ccc2c(c1)OCO2)N1CCN(c2ncnc3c2oc2ccccc23)CC1 [Amuvatinib  (MP-470) (0.4 mM)],scaled lipid accumulation score,[4],0.042
S=C(NCc1ccc2c(c1)OCO2)N1CCN(c2ncnc3c2oc2ccccc23)CC1 [Amuvatinib (MP-470)],scaled lipid accumulation score,[1],0.006
same,scaled lipid accumulation score,[2],≤ 0
S=C(NCc1ccc2c(c1)OCO2)N1CCN(c2ncnc3c2oc2ccccc23)CC1 [Amuvatinib  (MP-470) (2 mM)],scaled lipid accumulation score,[5],0.074
O=C(O)[C@H]1NCCC[C@H]1C(=O)O,scaled lipid accumulation score,[2],≤ 0
C[S+]([O-])c1ccc(-c2nc(-c3ccc(F)cc3)c(-c3ccncc3)[nH]2)cc1 (stereo unspecified),scaled lipid accumulation score,[3],0.004
same,scaled lipid accumulation score,[4],≤ -0.009 and ≤ -0.005
same,scaled lipid accumulation score,[6],≤ 0
same,scaled lipid accumulation score,[5],0.017 and ≤ -0.005
same,scaled lipid accumulation score,[1],≤ 0
same,scaled lipid accumulation score,library stock concentration: 13.2 mM,≤ -0.012
CCCCCC=CC=CC(O)CCCCCCCC(=O)OCC(COC(=O)CCCCCCCC=CC=CC(O)CCCCC)OC(=O)CCCCCCCC=CC=CC(O)CCCCC (stereo unspecified) [Hydroxy Linoleins],scaled lipid accumulation score,[6],0.061
c1ccc2c(Oc3nc(Nc4ccc(N5CCOCC5)cc4)c4ncn(C5CCCCC5)c4n3)cccc2c1 [Purmorphamine],scaled lipid accumulation score,[6],≤ 0
same,scaled lipid accumulation score,[1],≤ 0
same,scaled lipid accumulation score,[2],0.032
N#CCNC(=O)c1ccc(-c2ccnc(Nc3ccc(N4CCOCC4)cc3)n2)cc1 [Momelotinib (CYT387) (2 mM)],scaled lipid accumulation score,[5],0.858 (active)
N#CCNC(=O)c1ccc(-c2ccnc(Nc3ccc(N4CCOCC4)cc3)n2)cc1 [listing 1 of 2 here],scaled lipid accumulation score,[1],1.05 (active)
same,scaled lipid accumulation score,[2],0.922 (active)
N#CCNC(=O)c1ccc(-c2ccnc(Nc3ccc(N4CCOCC4)cc3)n2)cc1 [listing 2 of 2 here],scaled lipid accumulation score,[3],≤ -0.009
same,scaled lipid accumulation score,[4],0.038
same,scaled lipid accumulation score,[5],≤ -0.009
same,scaled lipid accumulation score,[2],0.768
O=C(Nc1ccc(-c2ccnc(Nc3ccc(N4CCOCC4)cc3)n2)cc1)[C@@H]1CCCN1,scaled lipid accumulation score,[2],1.06 (active)
N#CCNC(=O)c1ccc(-c2ccnc(Nc3ccc(N4CCOCC4)cc3)n2)cc1 [Momelotinib (CYT387) (10 mM)],scaled lipid accumulation score,[2],0.945 (active)
N#CCNC(=O)c1ccc(-c2ccnc(Nc3ccc(N4CCOCC4)cc3)n2)cc1 [Momelotinib (CYT387) (0.4 mM)],scaled lipid accumulation score,[4],≤ -0.005
O=C(Nc1ccc(-c2ccnc(Nc3ccc(N4CCOCC4)cc3)n2)cc1)C1CCCN1 (stereo unspecified),scaled lipid accumulation score,[3],≤ 0
same,scaled lipid accumulation score,[4],0.007
same,scaled lipid accumulation score,[5],0.036
same,scaled lipid accumulation score,[1],0.063
same,scaled lipid accumulation score,[2],0.662
CC1=C(/C=C/C(=C/C=C/C(C)=C/C(=O)O)c2ccc(C)cc2)C(C)(C)CCC1,scaled lipid accumulation score,[2],≤ -0.001
CCCCCC=CCC=CCC=CCCCCCCC(=O)OC [Dihomo-.gamma.-Linolenic Acid methyl ester],scaled lipid accumulation score,[6],0.037
CC(C)CC(N)=O,scaled lipid accumulation score,[2],0.291
CC(C)CC(N)=O [Isovaleramide],scaled lipid accumulation score,[1],≤ 0
same,scaled lipid accumulation score,[2],≤ -0.001
Cc1ncc2ccccc2c1C#N [4-Cyano-3-methylisoquinoline],scaled lipid accumulation score,[1],≤ 0
"CC(=O)NC1[C@@H](O)OC(CO)[C@@H](O)[C@H]1O[C@H](C)C(=O)O (stereo in doubt) [Muramic acid, N-acetyl]",scaled lipid accumulation score,,≤ 0
CCC(=O)Oc1ccc2c(c1)CC[C@@H]1[C@@H]2CC[C@]2(C)[C@@H](OC(=O)CC)CC[C@@H]12,scaled lipid accumulation score,[2],≤ 0
Brc1c(Br)c(Br)c2n[nH]nc2c1Br [Casein Kinase II Inhibitor I],scaled lipid accumulation score,[1],≤ 0
CCCOc1ccc(C(=O)OCCN(CC)CC)cc1N [Proparacaine hydrochloride],scaled lipid accumulation score,,≤ 0
same,scaled lipid accumulation score,library stock concentration: 6 mM,≤ 0
CCN(CCCCOC(=O)c1ccc(OC)c(OC)c1)C(C)Cc1ccc(OC)cc1 (stereo unspecified) [Mebeverine hydrochloride],scaled lipid accumulation score,,0.362
same,scaled lipid accumulation score,[2],≤ 0
CCN(CC)CCCCCCCCOC(=O)c1cc(OC)c(OC)c(OC)c1.Cl [TMB-8 hydrochloride],scaled lipid accumulation score,[2],1.03 (active)
"CCN(CC)CCOC(=O)c1cc(Cl)c(N)cc1OC [SDZ-205,557 hydrochloride]",scaled lipid accumulation score,[2],0.051
CCCOc1ccc(C(=O)OCCN(CC)CC)cc1N [Proparacaine HCl],scaled lipid accumulation score,[1],≤ 0
same,scaled lipid accumulation score,[2],≤ 0
CCCCOc1cc(C(=O)OCCN(CC)CC)ccc1N [Oxybuprocaine HCl],scaled lipid accumulation score,[1],≤ 0
same,scaled lipid accumulation score,[2],0.338
CCN(CC)CCCCCCCCOC(=O)c1cc(OC)c(OC)c(OC)c1,scaled lipid accumulation score,library stock concentration: 12.6 mM,1.02 (active)
CCN(CC)CCOC(=O)c1cc(Cl)c(N)cc1OC [SDZ 205-557 hydrochloride],scaled lipid accumulation score,[2],0.003
CCCOc1ccc(C(=O)OCCN(CC)CC)cc1N [Proxymetacaine],scaled lipid accumulation score,[2],0.166
CCCCOc1cc(C(=O)OCCN(CC)CC)ccc1N [Benoxinate hydrochloride],scaled lipid accumulation score,,0.276
COc1ccc2cc(C(C#N)OC(=O)CC3OC3c3ccccc3)ccc2c1 (stereo unspecified),scaled lipid accumulation score,[6],0.017
C[N+](C)(C)[C@@H](Cc1c[nH]c(=S)[nH]1)C(=O)[O-] [Ergothioneine],scaled lipid accumulation score,library stock concentration: 8.7 mM,≤ -0.006
CN(C)CCCCC(=O)Nc1ccc(NC(=S)NC(=O)c2ccc(C(C)(C)C)cc2)cc1 [Tenovin-6] [listing 1 of 2 here],scaled lipid accumulation score,[1],1.18 (active)
CC(=O)Nc1ccc(NC(=S)NC(=O)c2ccc(C(C)(C)C)cc2)cc1 [Tenovin-1],scaled lipid accumulation score,[6],≤ 0
CN(C)CCCCC(=O)Nc1ccc(NC(=S)NC(=O)c2ccc(C(C)(C)C)cc2)cc1 [Tenovin-6] [listing 2 of 2 here],scaled lipid accumulation score,[6],0.143
same,scaled lipid accumulation score,[2],0.405

# From the supplement of paper PMC9135407
